Assay outcomes: PubChem, National Center for Advancing Translational Sciences (NCATS)
HEK293 cAMP ctrl: qHTS Assay for Agonists of the Thyroid Stimulating Hormone Receptor: Activators of Intracellular cAMP Concentrations in Parental HEK 293; parental HEK293 CNG cAMP sensor, membrane potential fluorescence; Potency, µM (doses to about 57.1 µM), hits mostly activators; 73,000 compounds, 2.5% hits; AID 938, 2007; also: nearly all actives have a fitted effect of over 55% in size
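Counterscreen for endogenous-receptor signalling: CNG-channel HEK 293 cells report cAMP rise by membrane depolarization. After 60 min dye equilibration with 100 uM RO 20-1724, compounds incubated 30 min before bottom-read fluorescence at 590 nm.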
CRE-bla Fsk: Cell signaling CRE-BLA (Fsk stim); CHO CRE-bla reporter (cAMP response element driving beta-lactamase), forskolin EC10, beta-lactamase ratio; Potency, µM (top dose mostly 38.2 µM), actives largely listed as activators; 71,000 compounds, 2.5% hits; active = well fitted activation curve with a large enough effect in the signal ratio, with a control signal flat, not every such curve was filed as active; inconclusive = small, poorly fitted or top-dose-only effect, or effect the other way, or a change in a side signal; the % refers to the signal ratio
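Beta-lactamase reporter under a cAMP responsive element in CHO cells; compounds tested in titration series against EC10 NKH 477, 3 h at 37 °C. Read-out: CCF4 FRET ratio 460nm/530nm (excitation 405nm) giving %Activity, fitted to AC50.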
TSHR agonist: qHTS Assay for Agonists of the Thyroid Stimulating Hormone Receptor; HEK293-CNG-TSHR cells (CNG channel as cAMP sensor), membrane potential dye, cAMP; Potency, µM (doses to about 57.1 µM), usual class: activators; 73,000 compounds, 0.48% hits; AID 926, 2007; active = well fitted activation curve with a large enough effect in the main read-out, with a control signal flat, not every such curve was filed as active; inconclusive = small, poorly fitted or top-dose-only effect, or a change in a side signal; inactive = no such curve, though single readings can be large or run the other way; reference of the percent scale not stated here;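 also: the control signal comes from parental cells without the receptor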
Target sequence (P16473 whole entry, looked up): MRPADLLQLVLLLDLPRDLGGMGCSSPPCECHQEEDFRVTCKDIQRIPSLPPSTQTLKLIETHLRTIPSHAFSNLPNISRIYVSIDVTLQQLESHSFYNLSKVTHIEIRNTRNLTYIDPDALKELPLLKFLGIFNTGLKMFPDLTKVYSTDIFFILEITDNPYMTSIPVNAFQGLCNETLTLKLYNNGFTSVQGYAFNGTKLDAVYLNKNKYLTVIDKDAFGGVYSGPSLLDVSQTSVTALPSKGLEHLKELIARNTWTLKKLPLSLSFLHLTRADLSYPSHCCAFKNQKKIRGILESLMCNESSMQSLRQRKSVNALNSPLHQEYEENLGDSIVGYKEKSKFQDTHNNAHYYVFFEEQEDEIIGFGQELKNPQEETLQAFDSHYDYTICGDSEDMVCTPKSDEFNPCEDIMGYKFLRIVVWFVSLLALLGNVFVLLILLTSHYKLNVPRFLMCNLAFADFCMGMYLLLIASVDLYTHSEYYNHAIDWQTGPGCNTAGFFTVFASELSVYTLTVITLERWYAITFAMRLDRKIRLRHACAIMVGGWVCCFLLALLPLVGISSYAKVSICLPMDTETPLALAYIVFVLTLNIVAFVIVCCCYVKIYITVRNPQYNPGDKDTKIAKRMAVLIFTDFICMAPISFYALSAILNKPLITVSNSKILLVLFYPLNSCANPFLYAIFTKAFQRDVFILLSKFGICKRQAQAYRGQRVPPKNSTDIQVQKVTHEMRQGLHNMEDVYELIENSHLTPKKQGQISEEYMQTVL
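HEK 293 cells stably expressing TSHR and a cAMP-gated CNG channel; parental CNG-only cells as counterscreen. Cells preloaded 60 min with membrane potential dye plus 100 uM RO 20-1724, then compound 30 min; fluorescence read at 590 nm.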
ERK AVP inh: qHTS Assay for Inhibitors of the ERK Signaling Pathway using a Homogeneous Screening Assay; Potency, µM (titrated, usually from 57.5 µM), usual class: inhibitors; HEK293-V1b, vasopressin-stimulated pERK AlphaScreen; 72,000 compounds, 0.99% hits; AID 995, 2007; also: nearly all actives have a fitted effect of over 55% in size
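V1b-HEK293 cells; cpd 30 min 37C; 25 nM vasopressin 5 min; lyse 10 min; AlphaScreen beads 5 hr RT. Normalized to DMSO basal and 25 nM vasopressin; AC50 by Hill fit.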
Of the large screens only hits and unclear results are named; the others gave an inactive call; ! = a repeat was not active. Most compounds without a hit are left out; they make up all but 6% or so of the library. Unless noted, calls follow the shape of the dose curve; as a rule, active = well fitted curve in the direction sought with a large enough effect; inconclusive = small, poorly fitted or top-dose-only effect, or another doubt; inactive = no such curve, though single readings can be large; an effect the other way counts as inactive or inconclusive.

CCNc1ncc2nc(-c3ccc(OC)cc3)c(=O)n(Cc3cccc(OC)c3)c2n1	HEK293 cAMP ctrl inconclusive, CRE-bla Fsk inconclusive, TSHR agonist inconclusive
Brc1ccccc1-c1nnc(COc2ncnc3c2cnn3-c2ccccc2)o1	HEK293 cAMP ctrl 25µM, CRE-bla Fsk inconclusive, TSHR agonist inconclusive, ERK AVP inh 32µM
CCCCNc1nc(C)nc2c1nc(-c1ccccc1)n2CC1CCCN1CC (centres undefined)	HEK293 cAMP ctrl 16µM, TSHR agonist inconclusive, ERK AVP inh inconclusive
CCOC(=O)c1c(NC(=O)Cn2c(C)nc3ccccc32)sc2c1CCC2	CRE-bla Fsk inconclusive, TSHR agonist 25µM
O=C(Nc1nc2ccccc2n1CCN1CCCCC1)c1ccco1	TSHR agonist inconclusive
CCCSc1ncnc2c1oc1ccccc12	CRE-bla Fsk inconclusive
CCn1c2ccccc2c2nnc(SCC(=O)c3ccccc3)nc21	CRE-bla Fsk 3.2µM, ERK AVP inh 20µM
Cc1cc(C(=O)N[C@H](c2ccccc2)[C@@]2(C)C[C@@H]2[C@@H](C)C(=O)Nc2ccc3ccccc3c2)no1	HEK293 cAMP ctrl 1.6µM, TSHR agonist inconclusive
COc1ccccc1C[C@@H](Cc1nc2ccccc2[nH]1)c1nc2ccccc2[nH]1	none (no result: TSHR agonist, ERK AVP inh)
O=C(Nc1ccc(Cc2ccncc2)cc1)c1ccc(S(=O)(=O)N2CCOCC2)cc1	CRE-bla Fsk inconclusive
c1cncc(-c2nc(NCc3ccco3)c3ccccc3n2)c1	HEK293 cAMP ctrl 25.1µM, CRE-bla Fsk inconclusive, TSHR agonist inconclusive, ERK AVP inh inconclusive
Cc1ccc(OC[C@H](O)[C@H](C)NC(C)C)c2c1CCC2	HEK293 cAMP ctrl 39.8µM!, CRE-bla Fsk inconclusive, TSHR agonist inconclusive
O=C(Nc1cccc(F)c1)N1CC2(CCN(C(=O)c3cc(C(F)(F)F)cc(C(F)(F)F)c3)CC2)C1	none
CCOC(=O)C1=C[C@@]2(CC)CCCN3CCc4c(n1c1ccccc41)C32 (some centres undefined)	none (no result: HEK293 cAMP ctrl, CRE-bla Fsk, TSHR agonist)
O=c1cnc2cncnc2n1Cc1ccc(F)cc1	HEK293 cAMP ctrl inconclusive, CRE-bla Fsk 3.2µM, TSHR agonist inconclusive
COc1ccc(-n2nc(C(=O)N3CCN(Cc4ccc5c(c4)OCO5)CC3)c3ccccc3c2=O)cc1	none
CCOc1ccc(CCNc2cc(C)nc3ncnn23)cc1OCC	CRE-bla Fsk inconclusive, ERK AVP inh 25µM
C[C@H](NCCN(C)C)[C@@H]1CCC2C3CCc4cc(O)ccc4[C@H]3CCC21C (some centres undefined)	none
COc1ccc(-c2cc(=O)c3cc(OC)ccc3o2)cc1	none (no result: HEK293 cAMP ctrl, CRE-bla Fsk, TSHR agonist)
N#CC(C#N)=C(N)/C(C#N)=C/c1ccc(O)cc1	ERK AVP inh 13µM (no result: TSHR agonist)
CN(C)CCCNc1cc(O)c2c(c1O)C(=O)c1ccccc1C2=O	none
CCCn1c(C)nc2c(c1=O)c1nc3ccccc3nc1n2CCC1=CCCCC1	HEK293 cAMP ctrl 20µM, TSHR agonist inconclusive
Cc1cccc(CNc2cc(-c3ccccc3C)ncn2)c1	HEK293 cAMP ctrl inconclusive, CRE-bla Fsk inconclusive, TSHR agonist inconclusive, ERK AVP inh 10µM
COc1cc(N)c(Cl)cc1C(=O)N[C@H]1CCN(CCCOc2ccc(F)cc2)C[C@@H]1OC	CRE-bla Fsk inconclusive, TSHR agonist inconclusive, ERK AVP inh 32µM
CCC(C)(C)n1nnnc1C(c1ccc(N(C)C)cc1)N1CCN(C2CCCCC2)CC1 (centres undefined)	none
C=CCn1c(SCC(=O)NC2CCS(=O)(=O)C2)nc2scc(C3CC3)c2c1=O (centres undefined)	CRE-bla Fsk inconclusive
C=C(CC(=O)O)C(=O)O (tested in a mixture with another compound)	none
c1ccc2c(NC3CC3)nc(-c3ccoc3)nc2c1	CRE-bla Fsk inconclusive
COc1cccc(-c2nccc(-n3ccnc3)n2)c1	CRE-bla Fsk inconclusive, ERK AVP inh inconclusive
CN1CCN(c2ccccc2NC(=O)c2ccc(Br)o2)CC1	ERK AVP inh 20µM
CCNc1ncc2nc(-c3cccc(C#N)c3)c(=O)n(CCC#N)c2n1	CRE-bla Fsk 2.5µM
Cc1noc(NS(=O)(=O)c2ccc(NC(=O)COc3ccc(Cl)cc3Cl)cc2)c1C	CRE-bla Fsk inconclusive, ERK AVP inh 2.5µM
CN(CC(=O)O)Cc1c[nH]c2ccccc12	none
CCCn1c(=NC(C)=O)c(C#N)cc2c(=O)n3cccc(C)c3nc21	CRE-bla Fsk 2.5µM
Oc1ccc(Cc2cc(Cl)cc(Cl)c2O)cc1Cl	none
CN(C)c1ncc2nc(CCc3ccccc3)c(=O)n(Cc3ccc(F)cc3)c2n1	HEK293 cAMP ctrl inconclusive, CRE-bla Fsk inconclusive, TSHR agonist inconclusive
